# Data taken from PubChem BioAssay (Tox21).
# Inconclusive results are not listed. Activity calls are given as the source filed them. The call rests on the fitted dose curve; in most records, active means well fitted curve in the direction sought with a large enough effect in the signal ratio in the repeat runs (not every such curve was filed as active); inconclusive means weak or mixed curves, or a change in a side signal; inactive means no such curve, though single readings can be large or run the other way; the % refers to the signal ratio.
# Experiment: qHTS assay to identify small molecule agonists of the NFkB signaling pathway (AID 1159509)
# Conditions: NFkB-bla ME-180 cells, beta-lactamase FRET ratio, 5 h; series mostly up to 61 µM; activation: at the top concentration
# In short: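 Readout: FRET fluorescence, 405 nm excitation, 460/530 nm emission; beta-lactamase expression disrupts FRET. Cells: ME-180 stably carrying NF-kB-driven bla reporter. Compound exposure 5 hr, 37 C, 5% CO2.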
# On the % scale 0 is the no-effect control and ±100 the full control effect.
Compound,activation,outcome
OC(CCl)CCl,-0.0079% [at 78.8 µM] (inactive),–
c1cc(N(CC2CO2)CC2CO2)ccc1OCC1CO1 (centres undefined),–,inactive
CN(C)CCC=C1c2ccccc2CCc2ccccc21,–,inactive
NC=O,-0.0276% [at 78.8 µM] (inactive),–
O=CCc1ccccc1,0.293% (inactive),–
CCCCOCCOCCOCCO,–,inactive
CCOCCOCCO,–,inactive
CCC(C)(O)CCCC(C)C (centres undefined),0.0801% (inactive),–
O=P(O)(O)O,–,inactive
CCCCNS(=O)(=O)c1ccccc1,-0.0544% (inactive),–
Cc1ccc(C)c(O)c1C,1.97% (inactive),–
Cc1[nH]c(=O)c(C#N)cc1-c1ccncc1,-0.01% (inactive),–
CNCCCC12CCC(c3ccccc31)c1ccccc12,–,inactive
Cc1cccc(C(=O)O)c1,–,inactive
Nc1ncn([C@@H]2O[C@H](CO)[C@@H](O)[C@H]2O)c(=O)n1,–,inactive
OC1CCCCCCCCCCC1,4.57% (inactive),–
c1ccncc1,-1.03% [at 78.8 µM] (inactive),–
Nc1ncnc2nc[nH]c12,–,inactive
CC(C(=O)O)c1cccc(C(=O)c2ccccc2)c1 (centres undefined),–,inactive
Cc1c(C(N)=O)cc([N+](=O)[O-])cc1[N+](=O)[O-],–,inactive

Compound,activation,outcome
CC(C)OC=O,-0.235% (inactive),–
O=[N+]([O-])c1ccc2c(c1)Cc1ccccc1-2,1.06% (inactive),–
Cc1c(OCC(F)(F)F)ccnc1CS(=O)c1nc2ccccc2[nH]1 (centres undefined),–,inactive
CC(C)OC(=O)C(C)(C)Oc1ccc(C(=O)c2ccc(Cl)cc2)cc1,-0.447% (inactive),–
c1ccc2c(c1)c1cccc3ccc4cccc2c4c31,2.33% (inactive),–
O=Cc1ccccc1O,–,inactive
C[C@]12CC[C@H]3[C@@H](CCC4=CC(=O)CC[C@@]43C)[C@@H]1CC[C@@H]2C(=O)CO,-0.401% (inactive),–
O=CCCCC=O,1.82% (inactive),–
COC(C)COC(C)COC(C)CO (centres undefined),-0.445% (inactive),–
COC(=O)C1=C(C)NC(C)=C(C(=O)OCCN(C)Cc2ccccc2)C1c1cccc([N+](=O)[O-])c1 (centres undefined),0.0564% (inactive),–
CC(C)Oc1ccc2c(=O)c(-c3ccccc3)coc2c1,–,inactive
C=C(C)C(=O)OCCOC(=O)C(=C)C,0.496% (inactive),–
Clc1nc(Cl)c(Cl)c(Cl)c1Cl,-0.162% (inactive),–
O=C(/C=C/C=C/c1ccc2c(c1)OCO2)N1CCCCC1,–,inactive
C[C@]12CCC(=O)C=C1CC[C@@H]1[C@@H]2C(=O)C[C@@]2(C)[C@H]1CC[C@]2(O)C(=O)CO,-0.0622% (inactive),–
CN1C(C(=O)Nc2ccccn2)=C(O)c2ccccc2S1(=O)=O,-0.106% (inactive),–
Cc1ccc(C(=O)c2cc(O)c(O)c([N+](=O)[O-])c2)cc1,–,inactive
CC(C)CC(C)(O)C#CC(C)(O)CC(C)C (centres undefined),-0.79% (inactive),–
O=c1oc(=O)c2cc3c(=O)oc(=O)c3cc12,–,inactive
